This note sets out measurements from PubChem BioAssay (EPA / NIEHS).

Some compounds were tested as several samples or in several runs, with calls that do not always agree. Calls of active or inactive are those of the source. Rule for the calls: active = hit-call score of the fitted dose curve at least 0.9, where 1 is the maximum; inactive = score below 0.9.

Read-out in one assay: Thrombomodulin, THBD (gene 7056)
Kind of assay: BSK_CASM3C_Thrombomodulin: BioMAP Diversity Plus: CASM3C Assay for Thrombomodulin Biomarker Activity (AID 2283051).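 Note: thrombomodulin protein level measured by ELISA 24 h after dosing.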 Particulars: primary human coronary artery smooth muscle cells; actives raise or lower the signal.
Take `ClCC(Cl)CCl`: the result was inactive.

Turning to `CCOP(=S)(OCC)SCSP(=S)(OCC)OCC`, the outcome was inactive.

For `CC(=O)C(Cl)C(=O)N(C)C` (configuration not stated), the outcome was inactive.

Take `COc1cc(-c2ccc(N)c(OC)c2)ccc1N`: the result was inactive.

Consider `O=C1C2(Cl)C3(Cl)C4(Cl)C(Cl)(Cl)C5(Cl)C3(Cl)C1(Cl)C5(Cl)C24Cl` (configuration not stated), for which the AC50 (usually the midpoint of the concentration-response curve, whichever way the signal moves) was 33.6 µM (active).

Regarding `CCOC(=O)/C=C(C)/C=C/C[C@@H](C)CCCC(C)C`, the AC50 is 35.8 µM (active).

Consider `CCOP(=S)(OCC)Oc1ccc(S(C)=O)cc1` (configuration not stated), for which the result was inactive.

On to `ClC1(Cl)C2(Cl)C3(Cl)C4(Cl)C(Cl)(Cl)C5(Cl)C3(Cl)C1(Cl)C5(Cl)C24Cl` (configuration not stated), for which the outcome was inactive.

For the compound `CCC(=O)C(CC(C)N(C)C)(c1ccccc1)c1ccccc1` (configuration not stated), the result was inactive.

`Cn1sc(Cl)cc1=O`: the outcome was inactive.

As to `Oc1cccc2cccnc12`, the AC50 is 4.74 µM (active).

Consider `CC(C)(C)c1cc(O)ccc1O`, for which the AC50 was 14.7 µM (active).

For `CCNc1nc(NC(C)(C)C)nc(SC)n1`, the result was inactive.

`CC(C)c1ccc(CO)cc1`: the outcome was inactive.

`CC(C)(C)CC(C)(C)c1ccc(O)cc1`: the AC50 was 33.8 µM (active).

`CCN1CCC2(CC1)COc1cc3c(cc12)N(C(=O)c1ccc(-c2ccc(-c4nnc(C)o4)cc2C)cc1)CC3`: the AC50 was 33.7 µM (active).

As to `O=Cc1cccc(Oc2ccccc2)c1`, the outcome was inactive.

Regarding `Cc1ccccc1N`, the result was inactive.

In the case of `O=C(O)C(Cl)(Cl)Cl`, the result was inactive.

For the compound `O=c1[nH]c(=O)[nH]c(=O)[nH]1`, the result was inactive.

Consider `O=[N+]([O-])c1ccc2c3c(cccc13)CC2`, for which the result was inactive.

For `C=CC(=O)OCCCCCC(C)C`, the outcome was inactive.

In the case of `CCC(C)(C)c1ccc(O)c(C(C)(C)CC)c1`, the AC50 was 33.8 µM (active).

Consider `CCOP(=S)(OCC)SCCS(=O)(=O)CC`, for which the result was inactive.

As for `Nc1ncc([N+](=O)[O-])s1`, the result was inactive.

Regarding `O=C(O)C(F)(F)C(F)(F)C(F)(F)C(F)(F)C(F)(F)C(F)(F)C(F)(F)C(F)(F)C(F)(F)C(F)(F)F`, the concentration at half-maximal activity (AC50) is 0.141 µM (active) and the outcome was inactive.

On to `O=C(O)C(F)(F)C(F)(F)C(F)(F)C(F)(F)C(F)(F)C(F)(F)F`, for which the result was inactive.

For `NC(=O)O`, the outcome was inactive.

Turning to `Oc1c(I)cc(I)cc1I`, the result was inactive.

Turning to `NC(=S)Nc1ccccc1`, the result was inactive.

`COP(=S)(OC)Oc1ccc(S(=O)(=O)N(C)C)cc1`: the outcome was inactive.

As to `COC[C@H](C)N(C(=O)CCl)c1c(C)csc1C`, the result was inactive.

`Nc1ccc(-c2ccc(N)c(Cl)c2)cc1Cl`: the outcome was inactive.

Read-out in the next assay: Tissue Factor, F3 (gene 2152)
The experiment in a line: BSK_CASM3C_TissueFactor: BioMAP Diversity Plus: CASM3C Assay for Tissue Factor Biomarker Activity (AID 2283052).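 Note: cell surface tissue factor protein level read by ELISA.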 Particulars: primary human coronary artery smooth muscle cells; actives raise or lower the signal.
Regarding `ClCC(Cl)CCl`, the result was inactive.

For `CCOP(=S)(OCC)SCSP(=S)(OCC)OCC`, the outcome was inactive.

For the compound `CC(=O)C(Cl)C(=O)N(C)C` (configuration not stated), the AC50 is 7.43 µM (active).

On to `COc1cc(-c2ccc(N)c(OC)c2)ccc1N`, for which the result was inactive.

With `O=C1C2(Cl)C3(Cl)C4(Cl)C(Cl)(Cl)C5(Cl)C3(Cl)C1(Cl)C5(Cl)C24Cl` (configuration not stated), the AC50 was 19.3 µM (active).

`CCOC(=O)/C=C(C)/C=C/C[C@@H](C)CCCC(C)C`: the AC50 is 20 µM (active).

With `CCOP(=S)(OCC)Oc1ccc(S(C)=O)cc1` (configuration not stated), the result was inactive.

With `ClC1(Cl)C2(Cl)C3(Cl)C4(Cl)C(Cl)(Cl)C5(Cl)C3(Cl)C1(Cl)C5(Cl)C24Cl` (configuration not stated), the result was inactive.

Turning to `CCC(=O)C(CC(C)N(C)C)(c1ccccc1)c1ccccc1` (configuration not stated), the result was inactive.

Take `Cn1sc(Cl)cc1=O`: the outcome was inactive.

As to `Oc1cccc2cccnc12`, the outcome was inactive.

For the compound `CC(C)(C)c1cc(O)ccc1O`, the AC50 was 11.2 µM (active).

With `CCNc1nc(NC(C)(C)C)nc(SC)n1`, the result was inactive.

On to `CC(C)c1ccc(CO)cc1`, for which the result was inactive.

`CC(C)(C)CC(C)(C)c1ccc(O)cc1`: the AC50 is 10 µM (active).

On to `CCN1CCC2(CC1)COc1cc3c(cc12)N(C(=O)c1ccc(-c2ccc(-c4nnc(C)o4)cc2C)cc1)CC3`, for which the outcome was inactive.

For `O=Cc1cccc(Oc2ccccc2)c1`, the result was inactive.

Take `Cc1ccccc1N`: the outcome was inactive.

As to `O=C(O)C(Cl)(Cl)Cl`, the outcome was inactive.

With `O=c1[nH]c(=O)[nH]c(=O)[nH]1`, the outcome was inactive.

In the case of `O=[N+]([O-])c1ccc2c3c(cccc13)CC2`, the outcome was inactive.

Take `C=CC(=O)OCCCCCC(C)C`: the result was inactive.

`CCC(C)(C)c1ccc(O)c(C(C)(C)CC)c1`: the half-maximal activity concentration (AC50) is 11.4 µM (active).

Turning to `CCOP(=S)(OCC)SCCS(=O)(=O)CC`, the result was inactive.

`Nc1ncc([N+](=O)[O-])s1`: the result was inactive.

Turning to `O=C(O)C(F)(F)C(F)(F)C(F)(F)C(F)(F)C(F)(F)C(F)(F)C(F)(F)C(F)(F)C(F)(F)C(F)(F)F`, the outcome was inactive.

In the case of `O=C(O)C(F)(F)C(F)(F)C(F)(F)C(F)(F)C(F)(F)C(F)(F)F`, the result was inactive.

On to `NC(=O)O`, for which the result was inactive.

On to `Oc1c(I)cc(I)cc1I`, for which the outcome was inactive.

As for `NC(=S)Nc1ccccc1`, the outcome was inactive.

In the case of `COP(=S)(OC)Oc1ccc(S(=O)(=O)N(C)C)cc1`, the outcome was inactive.

For the compound `COC[C@H](C)N(C(=O)CCl)c1c(C)csc1C`, the outcome was inactive.

For `Nc1ccc(-c2ccc(N)c(Cl)c2)cc1Cl`, the AC50 is 11.6 µM (active).
